We go through 52 compounds from PubChem BioAssay AID1347076 (National Center for Advancing Translational Sciences (NCATS), 2019).

Molecules are shown by their SMILES. Out of some 400,000 compounds screened, about 13,000 (3.2%) were called active. Roughly 18% stayed inconclusive and do not appear here. This is one part of a sample in which actives are shown more often than they occur. The call rests on the fitted dose curve; in most records, active means well fitted cell-killing curve with a large enough effect; inconclusive means small, poorly fitted or top-dose-only effect, or effect the other way; inactive means flat fitted curve, though single readings scatter.
On the % scale 0 is the no-effect control and ±100 the full control effect; potency means the concentration at half of the fitted maximal effect.

A short description of this experiment: qHTS assay for MDR1-selective chemotherapeutics: Primary screen using the drug-selected MDR subline cells KB-V1. Further: nearly all actives have a fitted effect of over 60% in size. Particulars: KB-V1 MDR cells viability, CellTiter-Glo, 72 h; series mostly up to 46.1 µM; activity change, negative = cytotoxicity: at the top concentration. The procedure, abridged: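 Cytotoxicity toward P-gp-expressing KB-V1 cells was determined as loss of CellTiter-Glo luminescence after 72 h at 37 degrees C. Compounds were tested in quantitative HTS format across a concentration range, with curves fitted to normalized data.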
(In general: Quantitative high-throughput screening tests each substance at several concentrations.)
As to `Cc1ccc(C)n1NC(=O)c1ccc([N+](=O)[O-])cc1`, the “activity change, negative = cytotoxicity” value was 8.09% (inactive). On the same count and under the same terms, the figure for `COc1ccc(CCNC(=O)Cc2ccc(C)cc2)cc1OC` is -23.9% (inactive). Take `COc1ccc(OC)c(C(=O)c2coc3ccc(OC)cc23)c1`: the “activity change, negative = cytotoxicity” value was -6.37% (inactive). Regarding `COCCNS(=O)(=O)c1cc(-c2nn3c(C)nnc3c3ccccc23)ccc1C`, the “activity change, negative = cytotoxicity” value is 5.47% (inactive). On the same count and under the same terms, to `COc1ccc(NC(=O)C2(C)Cc3c(-c4ccc(C(N)=O)cc4)ccnc3O2)cc1` (configuration not stated) belongs -8.96% (inactive); to `N=c1c2c3c(sc2nc2n1CCCCC2)CCCC3`, -2.3% (inactive). The same measure, in the same setting: the figure for `CCOc1ccc(C2C(C(=O)NC)=C(C)Nc3nc4ccccc4n32)cc1OC` (configuration not stated) is -6.45% (inactive). On to `Cc1cc2nc(NC(=O)c3ccc(S(=O)(=O)N4CCOCC4)cc3)sc2cc1C`, for which the “activity change, negative = cytotoxicity” value is 0% (inactive). Still for that read-out and setting: to `NC(=O)c1c(NC(=O)CSc2nnc(-c3ccco3)n2N)sc2c1CCCC2` belongs -7.89% (inactive); to `CCNC(=O)C1(C)CCN(Cc2ccc(C(=O)OCC)o2)C1` (configuration not stated), 2.24% (inactive); to `CN(C)c1ccnc(Nc2ccc(F)cc2)c1C#N`, 4.23% (inactive). On to `CC(C)(C)Cc1c(C2CCCCC2)nc2ccc(Br)cn12`, for which the “activity change, negative = cytotoxicity” value is 11% (inactive). Consider `CCCC(=O)N1CCC1(C)C(=O)Nc1ccc(-n2cncn2)cc1` (configuration not stated), for which the “activity change, negative = cytotoxicity” value is 5.17% (inactive). Consider `CCOC(=O)c1ccc(NC(=O)c2csc3c2CCCCC3)cc1`, for which the “activity change, negative = cytotoxicity” value is 16.5% (inactive).

As for `Cc1ccccc1OCCOc1ccc([N+](=O)[O-])cc1/C=N/n1cnnc1`, the Potency was 8.2 µM (active). In the case of `CC(C)Cn1c(=O)c2ccccc2n2c(-c3cccc(Cl)c3)nnc12`, the “activity change, negative = cytotoxicity” value is 0% (inactive). With `O=C(Nc1cccc(-c2nnc(-c3ccccc3)o2)c1)C1CCCO1` (configuration not stated), the “activity change, negative = cytotoxicity” value is -7.48% (inactive). Turning to `O=C(CNC(=O)N1CC(=O)Nc2ccccc21)Nc1ccc(Br)cc1F`, the “activity change, negative = cytotoxicity” value is 10.8% (inactive). As to `COc1ccc(N=Cc2c(O)[nH]c3ccccc23)cc1OC`, the Potency was 6.51 µM (active).

For the compound `Cc1ccc(C(=O)Nc2c(-c3ccccc3)[nH][nH]c2=O)cc1`, the “activity change, negative = cytotoxicity” value is 1.55% (inactive). As to `Cc1nc(SCC(=O)N2CC(=O)Nc3ccccc32)c2c(C)c(C)sc2n1`, the “activity change, negative = cytotoxicity” value was -23.9% (inactive).

Regarding `COc1cc(OC)c(NC(=O)c2nc(-c3ccncc3)no2)cc1Cl`, the “activity change, negative = cytotoxicity” value is 7.86% (inactive). Regarding `C=CCNc1ncnc2ccc(Br)cc12`, the Potency is 20.6 µM (active). Regarding `C[C@H]1COc2cc(N3CCSCC3)ccc2S(=O)(=O)N1`, the “activity change, negative = cytotoxicity” value was 3.82% (inactive).

Regarding `Cc1ccc(C(=O)OCC(=O)N2CCCCCC2)cc1S(=O)(=O)N1CCOCC1`, the Potency is 14.6 µM (active). Turning to `Cc1nc(CNS(=O)(=O)c2cccnc2)cs1`, the “activity change, negative = cytotoxicity” value was 0.995% (inactive).

As for `CCN(c1ccccc1)S(=O)(=O)c1ccc(NC(=O)C(C)(C)C)cc1`, the Potency is 11.6 µM (active). `CCc1ccccc1NC(=O)/C(=C/c1ccccc1)c1ccccc1`: the “activity change, negative = cytotoxicity” value was -26.7% (inactive). Take `Cc1cc(S(=O)(=O)NC2CCCC2)ccc1-n1cnnn1`: the “activity change, negative = cytotoxicity” value is 0.365% (inactive). As for `O=C(NC1CCCC1)C(c1ccccn1)N(C(=O)c1csnn1)C1CCCC1` (configuration not stated), the Potency was 20.6 µM (active). For `COc1ccc(C(=O)NNS(=O)(=O)c2ccc(C)cc2)cc1`, the “activity change, negative = cytotoxicity” value is 10.3% (inactive).

Regarding `COc1ccc(CN2C(=O)C(CC(=O)NCc3cccc4ccccc34)CC(C(=O)N3CCOCC3)=C2C)cc1` (configuration not stated), the “activity change, negative = cytotoxicity” value was 4.5% (inactive). Take `O=c1cc(N2CCCCC2)c(-c2ccccc2)nn1Cc1cccc(F)c1`: the “activity change, negative = cytotoxicity” value is -29.3% (inactive). Take `S=C(NCC1CCCO1)N1CCN(c2ccc(Cl)c(Cl)c2)CC1` (configuration not stated): the Potency was 7.31 µM (active). As for `Cc1ccccc1S(=O)(=O)NC(=O)C1(C)CCN1C(=O)C1(c2ccc(Cl)cc2)CC1` (configuration not stated), the “activity change, negative = cytotoxicity” value was 19.1% (inactive).

As for `CC(=O)NC(c1cccc(F)c1)c1nc(-c2cccc(F)c2)cs1` (configuration not stated), the “activity change, negative = cytotoxicity” value is 2.12% (inactive). Regarding `CCOc1ccc(NC(=O)Nc2ccc(N(C)C(C)=O)cc2)cc1`, the “activity change, negative = cytotoxicity” value is 9.89% (inactive). Same read-out and setting: to `COc1cccc(C(=O)NC(=O)Nc2ccc(-c3cc(C(F)(F)F)nn3-c3ccccc3)cc2)c1` belongs 9.8% (inactive).

For `CN1CCN(CCCCOc2ccccc2-c2ccccc2)CC1`, the “activity change, negative = cytotoxicity” value was 9.51% (inactive). On to `CC(Sc1nnc2c(n1)C1CCC2(C)C1(C)C)C(=O)Nc1ccccc1` (configuration not stated), for which the Potency was 20.6 µM (active). As to `CCOc1cc(/C=N/NC(=O)c2c(C)nc3ccc(Cl)cn23)ccc1O`, the “activity change, negative = cytotoxicity” value is 18% (inactive). On the same count and under the same terms, to `Cc1cc(=O)oc2cc(OCC(=O)Nc3nnc(C4CC4)s3)ccc12` belongs 10.4% (inactive); to `CCCC1=Nc2cc(C(=O)NCCN3CCCC3)ccc2Sc2ccccc21`, -2.03% (inactive). In the case of `CSCCC(NC(=O)c1ccccc1)C(=O)N1CCCCCCC1` (configuration not stated), the “activity change, negative = cytotoxicity” value was 0.0799% (inactive). For the compound `CS(=O)(=O)N(CC(=O)NCc1ccco1)c1ccc2c(c1)OCO2`, the “activity change, negative = cytotoxicity” value was -9.81% (inactive). Consider `Cc1ccc(F)cc1NC(=O)N1CCCN(c2ccc(C(F)(F)F)cn2)CC1`, for which the Potency is 20.6 µM (active). Turning to `CCn1c2c(c(=O)n3ncc(C(=O)N4CCN(c5ccccc5)CC4)c13)CN(Cc1ccc(OC)cc1)CC2`, the “activity change, negative = cytotoxicity” value is -27.7% (inactive). Consider `CCCNC(=O)C1CC(=O)N(c2ccc(OCc3ccccc3)cc2)C1` (configuration not stated), for which the “activity change, negative = cytotoxicity” value was -19.5% (inactive). Regarding `O=S1(=O)CC(N2CCN(CCO)CC2)CN1Cc1cn(Cc2cccc(Cl)c2)nn1` (configuration not stated), the “activity change, negative = cytotoxicity” value was -3.69% (inactive). Take `Cc1c(Cl)cccc1NC(=O)C1CCCN(C(=O)c2cnn(-c3ccccc3)c2-n2cccc2)C1` (configuration not stated): the “activity change, negative = cytotoxicity” value is 14.6% (inactive). Take `COc1ccc(S(=O)(=O)NCCCCOc2ccc(Cl)cc2)cc1`: the “activity change, negative = cytotoxicity” value was 2.27% (inactive).

On to `Cc1cc(C)n2ncc(C(=O)N3CCCC3)c2n1`, for which the “activity change, negative = cytotoxicity” value was -7.32% (inactive).
